From PubChem BioAssay AID1159580 (chemical genetic matrix, 2015)
Several values for one entry are separate records, joined by “and”; a condition that tells them apart may be missing. Equal entries are not always repeated. In all, about 5,500 compounds went through this assay and about 2,000 (36%) were called active. Roughly 18% stayed inconclusive and do not appear here. No stated cut-off is given here; in the data, active means normalized growth mostly below about 0.91 (no sharp cut-off); inconclusive means no clear call, values can overlap the other calls; inactive means mostly above about 0.92. The list shows a part of the results.

Experiment: chemical genetic growth profiling, strain panel (AID 1159580);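 further: tested at 20 µM; growth read once vehicle control cultures reached saturation at 30 °C; 1 = growth at the plate median or of vehicle wells; lower values mean less growth of the strain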
Details: growth OD

Measured: normalized growth

CCCCNC(=O)NS(=O)(=O)c1ccc(C)cc1
inactive: S. cerevisiae deletion strains, locus YJR075W, strain HOC1, hits give low values 0.963 and 0.994 | S. cerevisiae deletion strains, locus YKL009W, strain mrt4, hits give low values 0.953 | S. cerevisiae deletion strains, locus YKL068W, hits give low values 0.98 | S. cerevisiae deletion strains, locus YKL085W, strain MDH1 (second series), hits give low values 0.973 | S. cerevisiae deletion strains, locus YKL085W, strain MDH1, hits give low values 0.973 | S. cerevisiae deletion strains, locus YKL160W, strain elf1, hits give low values 1 | S. cerevisiae deletion strains, locus YKL190W, strain CNB1, hits give low values 0.991 | S. cerevisiae deletion strains, locus YKR001C, strain vps1, hits give low values 0.985 | S. cerevisiae deletion strains, locus YKR026C, strain gcn3, hits give low values 0.999 | S. cerevisiae deletion strains, locus YKR091W, strain srl3, hits give low values 1.01 | S. cerevisiae deletion strains, locus YLL001W, strain dnm1, hits give low values 1.02 | S. cerevisiae deletion strains, locus YLL026W, hits give low values 1.01 | S. cerevisiae deletion strains, locus YLL041C, strain sdh2, hits give low values 1.01 | S. cerevisiae deletion strains, locus YLR027C, strain aat2, hits give low values 1 | S. cerevisiae deletion strains, locus YLR039C, strain RIC1, hits give low values 0.961 | S. cerevisiae deletion strains, locus YLR058C, strain SHM2, hits give low values 0.991 | S. cerevisiae deletion strains, locus YLR102C, strain apc9, hits give low values 0.985 | S. cerevisiae deletion strains, locus YLR113W, strain HOG1, hits give low values 0.915 | S. cerevisiae deletion strains, locus YLR221C, strain rsa3, hits give low values 0.952 | S. cerevisiae deletion strains, locus YLR258W, strain gsy2, hits give low values 1.01 | S. cerevisiae deletion strains, locus YLR262C, strain YPT6 (second series), hits give low values 0.984 | S. cerevisiae deletion strains, locus YLR262C, strain YPT6, hits give low values 0.933 | S. cerevisiae deletion strains, locus YLR268W, strain sec22, hits give low values 0.951 | S. cerevisiae deletion strains, locus YLR320W, strain mms22, hits give low values 0.999 | S. cerevisiae deletion strains, locus YLR330W, strain CHS5, hits give low values 0.986 | S. cerevisiae deletion strains, locus YLR342W, strain FKS1 (second series), hits give low values 1.01 | S. cerevisiae deletion strains, locus YLR342W, strain FKS1, hits give low values 1.02 | S. cerevisiae deletion strains, locus YLR357W, strain rsc2, hits give low values 1.02 | S. cerevisiae deletion strains, locus YLR370C, strain arc18, hits give low values 1.02 | S. cerevisiae deletion strains, locus YLR371W, strain rom2, hits give low values 0.974 | S. cerevisiae deletion strains, locus YLR384C, strain iki3, hits give low values 1.02 | S. cerevisiae deletion strains, locus YLR418C, strain cdc73, hits give low values 1.01 | S. cerevisiae deletion strains, locus YML016C, strain PPZ1, hits give low values 0.996 | S. cerevisiae deletion strains, locus YML032C, strain rad52, hits give low values 0.983 | S. cerevisiae deletion strains, locus YML120C, strain ndi1, hits give low values 1.03 | S. cerevisiae deletion strains, locus YML124C, strain tub3, hits give low values 0.979 | S. cerevisiae deletion strains, locus YMR058W, strain fet3, hits give low values 1.02 | S. cerevisiae deletion strains, locus YMR078C, strain ctf18, hits give low values 0.969 | S. cerevisiae deletion strains, locus YMR125W, strain sto1, hits give low values 1.02 | S. cerevisiae deletion strains, locus YMR129W, hits give low values 1.01 | S. cerevisiae deletion strains, locus YMR205C, strain PFK2, hits give low values 1.01 | S. cerevisiae deletion strains, locus YMR223W, strain ubp8, hits give low values 1.01 | S. cerevisiae deletion strains, locus YMR231W, strain pep5, hits give low values 1 | S. cerevisiae deletion strains, locus YMR263W, strain SAP30, hits give low values 0.999 | S. cerevisiae deletion strains, locus YMR307W, strain GAS1, hits give low values 1.01 and 1 | S. cerevisiae deletion strains, locus YNL067W, strain RPL9B, hits give low values 0.992 | S. cerevisiae deletion strains, locus YNL071W, strain lat1, hits give low values 1.01 | S. cerevisiae deletion strains, locus YNL128W, strain TEP1, hits give low values 0.965 and 0.986 | S. cerevisiae deletion strains, locus YNL175C, strain NOP13, hits give low values 1.01 | S. cerevisiae deletion strains, locus YNL183C, strain NPR1, hits give low values 0.912 | S. cerevisiae deletion strains, locus YNL197C, strain WHI3, hits give low values 1.01 | S. cerevisiae deletion strains, locus YNL209W, strain ssb2, hits give low values 1.02 | S. cerevisiae deletion strains, locus YNL224C, strain SQS1, hits give low values 0.995 | S. cerevisiae deletion strains, locus YNL233W, strain BNI4, hits give low values 1 | S. cerevisiae deletion strains, locus YNL248C, strain rpa49, hits give low values 1 | S. cerevisiae deletion strains, locus YNL250W, strain rad50, hits give low values 0.998 | S. cerevisiae deletion strains, locus YNL271C, strain bni1, hits give low values 0.991 | S. cerevisiae deletion strains, locus YNL298W, strain CLA4, hits give low values 0.981 | S. cerevisiae deletion strains, locus YNL307C, strain MCK1, hits give low values 0.978 | S. cerevisiae deletion strains, locus YNL322C, strain KRE1 (second series), hits give low values 0.99 | S. cerevisiae deletion strains, locus YNL322C, strain KRE1, hits give low values 0.992 | S. cerevisiae deletion strains, locus YNR049C, strain mso1, hits give low values 1.01 | S. cerevisiae deletion strains, locus YNR052C, strain pop2, hits give low values 0.98 | S. cerevisiae deletion strains, locus YOL006C, strain TOP1, hits give low values 1.07 | S. cerevisiae deletion strains, locus YOL012C, strain htz1 1.12 | S. cerevisiae deletion strains, locus YOL147C, strain pex11, hits give low values 0.981 | S. cerevisiae deletion strains, locus YOR001W, strain rrp6, hits give low values 1.02 | S. cerevisiae deletion strains, locus YOR061W, strain CKA2, hits give low values 1 | S. cerevisiae deletion strains, locus YOR069W, strain VPS5, hits give low values 0.985 | S. cerevisiae deletion strains, locus YOR070C, strain gyp1, hits give low values 1.01 | S. cerevisiae deletion strains, locus YOR080W, strain dia2, hits give low values 1.02 | S. cerevisiae deletion strains, locus YOR083W, strain WHI5 (second series), hits give low values 1.01 | S. cerevisiae deletion strains, locus YOR083W, strain WHI5, hits give low values 0.998 | S. cerevisiae deletion strains, locus YOR106W, strain vam3, hits give low values 1.04 | S. cerevisiae deletion strains, locus YOR136W, strain idh2, hits give low values 0.998 | S. cerevisiae deletion strains, locus YOR144C, strain elg1, hits give low values 0.992 | S. cerevisiae deletion strains, locus YOR184W, strain ser1, hits give low values 1 | S. cerevisiae deletion strains, locus YOR231W, strain MKK1, hits give low values 0.983 | S. cerevisiae deletion strains, locus YOR265W, strain rbl2, hits give low values 1.01 | S. cerevisiae deletion strains, locus YOR270C, strain vph1, hits give low values 1.04 | S. cerevisiae deletion strains, locus YOR290C, strain snf2, hits give low values 0.998 | S. cerevisiae deletion strains, locus YOR316C, strain cot1, hits give low values 0.979 | S. cerevisiae deletion strains, locus YPL051W, strain arl3, hits give low values 0.999 | S. cerevisiae deletion strains, locus YPL055C, strain LGE1, hits give low values 1.01 | S. cerevisiae deletion strains, locus YPL078C, strain atp4, hits give low values 1.04 | S. cerevisiae deletion strains, locus YPL106C, strain sse1, hits give low values 1.06 | S. cerevisiae deletion strains, locus YPL240C, strain hsp82, hits give low values 1 | S. cerevisiae deletion strains, locus YPL241C, strain CIN2, hits give low values 0.994 and 1 | S. cerevisiae deletion strains, locus YPL256C, strain CLN2, hits give low values 0.945 | S. cerevisiae deletion strains, locus YPR119W, strain clb2, hits give low values 0.986 | S. cerevisiae deletion strains, locus YPR141C, strain kar3, hits give low values 0.979 | S. cerevisiae deletion strains, locus YPR163C, strain tif3, hits give low values 0.979 | S. cerevisiae deletion strains, locus YPR167C, strain met16, hits give low values 0.987 | S. cerevisiae deletion strains, strain wtn01, hits give low values 0.969 | S. cerevisiae strains, strain wild type, hits give low values 1
